KB-V1 MDR tox = qHTS assay for MDR1-selective chemotherapeutics: Primary screen using the drug-selected MDR subline cells KB-V1; 400,000 tested, 3.4% active; AID 1347076, 2019; Potency, µM (doses to about 46.1 µM), actives largely listed as cytotoxic; KB-V1 MDR cells viability, CellTiter-Glo, 72 h; further: potency means the concentration at half of the fitted maximal effect; on the % scale 0 is the no-effect control and ±100 the full control effect; nearly all actives have a fitted effect of over 60% in size
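Cells of the MDR subline KB-V1 are plated, dosed with compound at multiple concentrations, and incubated 72 h at 37 degrees C; CellTiter-Glo is then added and luminescence read after 10 min.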
S-ASM inh = Inhibitors of Secretory Acid Sphingomyelinase (S-ASM): qHTS; placental ASM, HMU-PC fluorogenic substrate, 60 min; Potency, µM (doses to about 57.5 µM), inactives show top-dose activity change, negative = inhibition, hits mostly inhibitors; AID 504937, 2011; Sphingomyelin phosphodiesterase (Homo sapiens), P17405; 340,000 tested, 0.006% active; further: potency means the concentration at half of the fitted maximal effect
Target sequence (P17405 47-631 limits assumed): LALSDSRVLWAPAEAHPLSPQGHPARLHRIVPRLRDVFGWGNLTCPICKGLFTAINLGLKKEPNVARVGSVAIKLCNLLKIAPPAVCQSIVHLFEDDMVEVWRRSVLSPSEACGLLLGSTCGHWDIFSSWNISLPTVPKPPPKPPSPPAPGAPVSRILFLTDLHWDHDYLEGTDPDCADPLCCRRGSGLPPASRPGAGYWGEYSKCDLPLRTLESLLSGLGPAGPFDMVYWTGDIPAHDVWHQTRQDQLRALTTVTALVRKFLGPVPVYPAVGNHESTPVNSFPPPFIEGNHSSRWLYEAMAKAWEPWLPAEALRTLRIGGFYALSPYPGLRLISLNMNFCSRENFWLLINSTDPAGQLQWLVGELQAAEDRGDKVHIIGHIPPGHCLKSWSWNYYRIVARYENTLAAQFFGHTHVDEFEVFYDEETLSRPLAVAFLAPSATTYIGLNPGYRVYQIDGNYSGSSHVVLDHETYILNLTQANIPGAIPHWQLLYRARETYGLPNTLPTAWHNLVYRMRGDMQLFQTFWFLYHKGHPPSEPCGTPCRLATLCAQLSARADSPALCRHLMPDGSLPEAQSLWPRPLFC
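Fluorogenic HMU-PC substrate (9 uM final) is turned over by placental ASM in 60 min at 37 C after a 10 min compound preincubation. Reaction ended by alkaline stop (pH 10), with fluorescence read at 386/447 nm.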
KB-3-1 cytotox = qHTS assay for MDR1-selective chemotherapeutics: Primary screen using the parental adenocarcinoma cell KB-3-1; KB-3-1 viability, CellTiter-Glo ATP luminescence, 72 h; Potency, µM (series often up to 46.1 µM), actives largely listed as cytotoxic; 400,000 tested, 1.4% active; AID 1347075, 2019; further: potency means the concentration at half of the fitted maximal effect; on the % scale 0 is the no-effect control and ±100 the full control effect; nearly all actives have a fitted effect of over 60% in size
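Cells are dispensed, compounds pinned in, plates held at 37 °C for 72 h, then CellTiter-Glo is added and luminescence read after 10 minutes. Cell line: parental KB-3-1 in phenol-red-free DMEM, 10% FBS.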
SW480 rerep = A quantitative high throughput screen for small molecules that induce DNA re-replication in SW480 colon adenocarcinoma cells | SW480 DNA re-replication, Hoechst DNA content imaging, 48 h | Potency, µM (highest dose often 46.1 µM), for inactives: top-dose re-replication activation, actives largely listed as activators | 340,000 tested, 1.8% active | AID 624297, 2012; further: potency means the concentration at half of the fitted maximal effect; % of control where 0% means no effect; nearly all actives have a fitted effect of over 55% in size
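SW480 cells exposed to compounds for 48 hr at 37 C, 5% CO2, then Hoechst-stained 40 min. Nuclear DNA content imaged by fluorescence scanning (405 nm excitation, 500-530 nm emission); re-replication scored as increased high-intensity nuclei.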
MCF10A rerep = A quantitative high throughput screen for small molecules that induce DNA re-replication in MCF 10a normal breast cells; MCF 10A DNA re-replication, Hoechst nuclear intensity, 48 h; Potency, µM (doses to about 46.1 µM), for inactives: at the top dose activity, positive = re-replication, usual class: activators; 350,000 tested, 2.9% active; AID 624296, 2012; further: potency means the concentration at half of the fitted maximal effect; % of control where 0% means no effect; nearly all actives have a fitted effect of over 50% in size
Giardia kill = Small Molecules that selectively kill Giardia lamblia: qHTS; Giardia lamblia trophozoite viability; activity change, % at 7.66 µM, hits read low; 340,000 tested, 0.15% active; AID 540267, 2011; in the data active means activity change below about -80%; inconclusive means between about -30% and that limit;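 further: parasites exposed to compound for two days anaerobically before the ATP read; on the % scale 0 is the no-effect control and ±100 the full control effect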
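Giardia trophozoites, 100 cells per well, were exposed to compounds for 48 hrs at 37 deg C under anaerobic conditions; viability was then read as ATP content by bioluminescence after 15-30 min at room temperature.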
Starred values were filed as active, the others as inactive; i = inactive; ? = inconclusive; . = no result given; [ ] = another dose, or the depositor's remark. Rows were chosen to be rich in hits. Some 6.9% of all compounds tested hit in one or more screens of this group. Unless noted, the call rests on the fitted dose curve; in most records, active means well fitted curve in the direction sought with a large enough effect; inconclusive means small, poorly fitted or top-dose-only effect, or another doubt; inactive means no such curve, though single readings can be large; an effect the other way counts as inactive or inconclusive.

SMILES | KB-V1 MDR tox | S-ASM inh | KB-3-1 cytotox | SW480 rerep | MCF10A rerep | Giardia kill
NNC(=O)CN1CCN(c2ncc(C(F)(F)F)cc2Cl)CC1 | i | -2% | i | 3% | 6% | 18
CCOc1ccc(CCNC(=O)C2CCN(S(=O)(=O)N3CCC(C)CC3)CC2)cc1OCC | 2.6µM* | 4% | i | 10% | 5% | 20
Cc1ccc(C)c(N2CCN(C(=O)C3CCCCN3S(=O)(=O)c3ccc(F)cc3)CC2)c1 (centres undefined) | 2.6µM* | -2% | ? | 5% | 19% | 2
COC(=O)c1ccccc1-c1ccc(C=O)o1 | i | 1% | i | 0% | -15% | -6
CCCCCn1c(CN2CCCCC2C)nc2c1c(=O)n(C)c(=O)n2C (centres undefined) | 4.6µM* | 3% | i | -5% | ? | 3
Cc1csc(Sc2nc3c(c(=O)[nH]c(=O)n3C)n2CCCc2ccccc2)n1 | 4.1µM* | 4% | ? | -15% | 9% | 7
CCCc1[nH]n(-c2ccc(F)cc2)c(=O)c1C=Nc1cccc(F)c1 | ? | -3% | 5.8µM* | ? | ? | 3
COc1ccccc1C1CCN(c2cc(O)ccc2[N+](=O)[O-])CC1 | ? | -10% | i | -36% | 16µM* | -18
CCCn1c(=N)c(C(=O)NCc2cccnc2)cc2c(=O)n3cccc(C)c3nc21 | ? | . | i | . | . | .
COc1ccccc1C(CNc1ccc(S(=O)(=O)N2CCCC2)cc1[N+](=O)[O-])N(C)C (centres undefined) | 12µM* | . | i | 9% | ? | 4
CCOC(=O)c1cc2c(=O)n3cccc(C)c3nc2n(Cc2ccco2)c1=NC(=O)c1ccccc1 | ? | 94% | i | ? | 8.2µM* | 31
C/C(=N\NC(=O)c1nnn(-c2nonc2N)c1CN(C)c1ccccc1)c1ccccc1O | i | 37% | 6.5µM* | 3.3µM* | ? | 5
Cc1ccc(CNC(=O)c2cnn3c(C)c(Cc4c(F)cccc4Cl)c(C)nc23)cc1 | i | . | i | . | . | .
COc1ccccc1Oc1ccc(N/C=C/C(=O)c2ccc(C)o2)cc1 | i | 20% | i | -4% | ? | 7
O=C(Nc1ccc(C(F)(F)F)cc1)c1cc(-c2cccnc2)nc2ccc(Br)cc12 | ? | -26% | i | ? | 5.2µM* | 8
CCN(CC)c1cc(C)c2cc(NC(=O)c3ccc(OC)c(OC)c3)ccc2n1 | i | . | 16µM* | . | . | .
O=C1Nc2ccccc2/C1=C/c1cnc(-c2ccccc2)[nH]1 | i | -5% | i | -22% | -3% | 1
CN(C)c1ccc(-c2ccc3c(=O)c4ccccc4n(C)c3c2)cn1 | i | 117% | i | 3%[9.22 µM] | ? | ?
C/C=C(\NNC(C)=O)c1ccc(O)cc1 | i | . | i | . | . | .
Cn1c(SCC(=O)Nc2cc(Cl)cc(Cl)c2)nnc1-c1ccc2nonc2c1 | ? | -1% | i | 18µM* | 18µM* | 2
CCOC(=O)c1c(NC(=O)CSc2nc3c(c(=O)n(C)c(=O)n3C)n2CC)sc(C)c1C | 9.2µM* | 1% | i | -1% | 18% | -17
N#CC1(NC(=O)Cn2ncc(Cl)c(Cl)c2=O)CCCCC1 | i | 1% | ? | -53% | 4.5µM* | -9
CCOc1ccc(NC(=O)c2sc3nc4c(c(-c5ccc(OC)cc5)c3c2N)C(=O)CC(C)(C)C4)cc1 | i | . | i | . | . | .
O=C1CC(C(=O)N(CC2CCCO2)C(C(=O)NC2CCCCC2)c2ccncc2)CS1 (centres undefined) | i | 1% | i | 5% | 8% | 2
Oc1ccc(/C=N/Nc2ccc(C(F)(F)F)cn2)cc1 | i | 10% | ? | 9.2µM* | -1% | -1
SMILES | KB-V1 MDR tox | S-ASM inh | KB-3-1 cytotox | SW480 rerep | MCF10A rerep | Giardia kill
Cc1ccc(NC(=O)c2sc3nc(N4CCOCC4)c4c(c3c2N)CC(C)(C)OC4)cc1 | i | i | i | 15% | ? | 21
O=C(c1ccccc1)n1nc(-c2ccccc2)nc1NCc1ccc(F)cc1 | i | . | i | . | . | .
O=S(=O)(Nc1ccc2c(c1)nc1n2CCN(Cc2ccccc2)C1)c1ccccc1 | 2.6µM* | 10% | ? | 7% | 26% | 1
c1ccc2c(c1)ncn2CCCCOc1ccc2c(c1)CCC2 | ? | -6% | ? | ? | 21µM* | 11
O=C(COc1ccc(Cl)cc1)Nc1nc(-c2cccs2)cs1 | i | -13% | i | -2% | 13µM* | 6
C=CCOc1cccc(C2C(C(=O)c3cc4ccccc4o3)=C(O)C(=O)N2c2cc(C)on2)c1 (centres undefined) | i | 11% | i | ? | 21µM* | -9
COc1ccc(CCNC(=O)CN(c2ccccc2)S(=O)(=O)N(C)C)cc1 | ? | . | i | . | . | .
Cc1ccc(CCNC(=O)C(CC(C)C)NS(=O)(=O)c2ccc3c(c2)oc(=O)n3C)cc1 (centres undefined) | i | . | i | . | . | .
Cc1ccc(NC(=O)c2ccc(Cl)c(NC(=O)c3cccs3)c2)cc1 | i | -13% | i | 29% | -16% | -14
CCOC1=C2CN(S(=O)(=O)c3ccc(C)cc3)[C@H](c3ccccc3)C[C@@H]2N(S(=O)(=O)c2ccccc2C)[C@H](c2ccccc2)C1 | i | . | i | . | . | .
Nc1nc2ccc(-c3nc4ccccc4o3)cc2s1 | 1µM* | 10% | 5.8µM* | 1% | ? | -29
COc1ccc(C)cc1NC(=O)CSc1nnc(COc2ccc(C)cc2)n1Cc1ccco1 | 9.2µM* | -9% | i | ? | 9% | -11
COc1ccc2c(C)c(CC(=O)NCCc3ccc(Cl)cc3)c(=O)oc2c1C | i | . | i | . | . | .
COc1cc(Cl)c(C)cc1Nc1nc2ccccc2nc1NS(=O)(=O)c1ccccc1 | i | . | i | . | . | .
CCc1ccccc1NC(=O)CC(NCc1ccccc1)C(=O)O (centres undefined) | i | 2% | i | -8% | -3% | ?
O=C(CC(C(=O)O)c1ccc(Cl)cc1)c1ccccc1 (centres undefined) | i | 4% | i | -6% | 0% | -28

Screens deposited in PubChem BioAssay by National Center for Advancing Translational Sciences (NCATS).
